From the supplement of paper PMC4894684
Counter-ions that a name gives are not always drawn. ± gives the standard deviation of the averaged measurements.

Test system: Toxoplasma gondii RH (in HFF)
Assay: parasite growth relative to the screen mean (all compounds = 100%); higher = less inhibition of parasite growth
Settings: 5 µM; 72 h; oxygen 21 %
Method in brief: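 Library compounds, held as 10 mM DMSO stocks, were pinned to 5 µM final onto confluent human foreskin fibroblasts in 96-well plates. The cells were infected within 2 h with RH β-Gal–GFP Toxoplasma (MOI 1:5), grown 72 h at 21% O2, and assayed for parasite number by CPRG β-Gal using in-plate standard curves. Growth is reported relative to the screen mean, in which all compounds = 100%, averaged over two screens, and CellTiter-Blue checked uninfected host-cell viability.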

| Compound | parasite growth |
| --- | --- |
| O=C1Nc2ccc(I)cc2/C1=C/c1cc(Br)c(O)c(Br)c1 | 114 ± 18% |
| CCOc1ccccc1OC(c1ccccc1)C1CNCCO1 (centres undefined) [Reboxetine mesylate] | 102 ± 5.2% |
| Cc1cc(Cn2cnc3c2CC(C(=O)O)N(C(=O)C(c2ccccc2)c2ccccc2)C3)ccc1N(C)C (centres undefined) | 130 ± 23% |
| COC1(C2=NCCN2)COc2ccccc2O1 (centres undefined) | 136 ± 3.9% |
| CCOC(=O)[C@H](CCc1ccccc1)N[C@@H](C)C(=O)N1Cc2cc(OC)c(OC)cc2C[C@H]1C(=O)O [Moexipril hydrochloride] | 63.9 ± 14% |
| COc1cc(COc2cc(N)c(Cl)cc2C(=O)CCC2CCN(CCNS(C)(=O)=O)CC2)cc(OC)c1 | 28.1 ± 16% |
| N=C(N)SCCc1c[nH]cn1 [Imetit dihydrobromide] | 91.9 ± 21% |
| OCc1cc(C(O)CNCCCCCCOCCCCc2ccccc2)ccc1O (centres undefined) [Salmeterol] | 14.4 ± 11% |
| CC#C[C@]1(O)CC[C@H]2[C@@H]3CCC4=CC(=O)CCC4=C3[C@@H](c3ccc(N(C)C)cc3)C[C@@]21C [Mifepristone] | 135 ± 14% |
| COc1ccccc1N1CCN(CCCNc2cc(=O)n(C)c(=O)n2C)CC1 [Urapidil hydrochloride] | 105 ± 3.7% |
| O=C1c2ccccc2C(Cc2ccncc2)(Cc2ccncc2)c2ccccc21 [XE 991 dihydrochloride] | 34.3 ± 6.2% |
| CN1CCN2c3ncccc3Cc3ccccc3C2C1 (centres undefined) [Mirtazepine] | 92.3 ± 34% |
| CC(C)C(=O)c1c(C(C)C)nn2ccccc12 [Ibudilast] | 75.7 ± 12% |
| c1ccc(N2CCN(CCCOc3ccc4c(c3)OCO4)CC2)cc1 [BP 554 maleate] | 127 ± 0.98% |
| N#C/C(=C\c1ccc(O)c(O)c1)C(=O)OCCc1cccs1 | 132 ± 15% |
| O=C(/C=C/c1c(C(=O)O)[nH]c2cc(Cl)cc(Cl)c12)Nc1ccccc1 [Gavestinel] | 114 ± 17% |
| COc1ccc(NC(=O)c2ccc(-c3ccc(-c4noc(C)n4)cc3C)cc2)cc1OCCN(C)C | < 0% |
| CCCCCCCCCCCCCCCC(=O)O[C@H](CC(=O)O)C[N+](C)(C)C (racemic) [(±)-Palmitoylcarnitine chloride] | 108 ± 22% |
| O=C(NCCCCCCNC(=O)ON=C1CCCCC1)ON=C1CCCCC1 | 28.7 ± 2.9% |
| Cc1c(CC(C)(C)C(=O)O)n(Cc2ccc(Cl)cc2)c2ccc(F)cc12 | 129 ± 22% |

| Compound | parasite growth |
| --- | --- |
| CC(C)NCC(O)COc1ccc(COCCOC(C)C)cc1 (racemic) [(±)-Bisoprolol hemifumarate] | 77.7 ± 0.94% |
| O=c1c(O)c(-c2ccc(O)c(O)c2)oc2cc(O)cc(O)c12 [Quercetin] | 180 ± 32% |
| O=C(CCCN1CCC(O)(c2ccc(Cl)cc2)CC1)c1ccc(F)cc1 [Haloperidol hydrochloride] | 134 ± 39% |
| OC(CCCN1CCN(c2ncc(F)cn2)CC1)c1ccc(F)cc1 (centres undefined) | 64.6 ± 30% |
| CC(C)c1ccccc1S(=O)(=O)c1cc(N)c2ncccc2c1[N+](=O)[O-] | 88.4 ± 2.1% |
| NC(=O)CCCCn1ccc(NC(N)=NCC(F)(F)F)n1 | 95.1 ± 10% |
| COc1ccc(Nc2nccc(NCCO)n2)cc1 [Cardiogenol C hydrochloride] | 122 ± 4.2% |
| CN/C(=N\CCSCc1nc[nH]c1C)NC#N [Cimetidine] | 118 ± 10% |
| CCC1=C(C)CN(C(=O)NCCc2ccc(S(=O)(=O)NC(=O)N[C@H]3CC[C@H](C)CC3)cc2)C1=O [Glimepiride] | 149 ± 43% |
| Cc1ccc(OCC(O)C(C)NC(C)C)c2c1CCC2 (centres undefined) [ICI-118,551 hydrochloride] | 92.9 ± 14% |
| O=C1C(SCCO)=C(SCCO)C(=O)c2ccccc21 | 180 ± 14% |
| O=c1cc(N2CCOCC2)oc2c(-c3ccccc3)cccc12 | 129 ± 26% |
| CC(C)Oc1cccc(-n2c(CCc3c[nH]c4ccc(Br)cc34)nc3ccccc3c2=O)c1 | 55.84 ± 0.023% |
| OC[C@H]1NC[C@@H](O)[C@@H](O)[C@@H]1O [1-Deoxymannojirimycin hydrochloride] | 141 ± 9.1% |
| CC1C(=O)OC2C(O)C34C5CC(C(C)(C)C)C36C(OC(=O)C6O)OC4(C(=O)O5)C12O (centres undefined) [Ginkgolide B] | 82.1 ± 27% |
| CCCn1c(=O)c2[nH]c(-c3ccccc3)nc2n(CCC)c1=O [1,3-Dipropyl-8-phenylxanthine] | 47 ± 7.9% |
| COc1ccc(-c2nc(-c3ccc(-c4cccc(Cl)c4)o3)[nH]c2-c2ccc(OC)cc2)cc1 [Neurodazine] | 120 ± 28% |
| COc1ccc(Nc2ncnc3ccc(OC)cc23)cc1 [MPMQ hydrochloride] | 146 ± 14% |
| CC(C)(C(=O)O)c1ccc(C(O)CCCN2CCC(C(O)(c3ccccc3)c3ccccc3)CC2)cc1 (centres undefined) [Fexofenadine hydrochloride] | 122 ± 26% |
